Active and inactive are the calls of the source. Unless noted, no rule for the calls is given here.
Key:
[1] = test system: Wnt5a (protein binding on small-molecule microarray); experiment: Wnt5a binders on small-molecule microarray, primary screen, biophysical, 635/667 nm fluorescence (AID 1142); conditions: 635 nm fluorescence, higher = more signal;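 also: fluorescence read at 667 nm with signal to noise per printed feature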
[2] = cell viability in Huh7 cells, primary screen, cytotoxicity control for HCV replication inhibitor project, CellTiter-Glo luminescence, basal, 48 h (AID 1143); conditions: Huh7 HCV replicon, higher = more signal, called active from +8 up or from −8 down;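 also: Huh7 hepatoma cells carrying a hepatitis C replication reporter with no stimulus; test concentration not given here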
[3] = P. aeruginosa biofilm formation inhibitors, primary screen, PAO1 strain, BacTiter-Glo luminescence, LB-PBS (AID 1144); conditions: 12 h, higher = more signal
[4] = CREB reporter modulators without forskolin, primary screen, cell-based, PC12, CRE-LacZ reporter, unstimulated (AID 1145); conditions: no forskolin, luminescence, 4.5 h, higher = more signal, called active from +8 up or from −8 down
[5] = CREB reporter modulators under forskolin, primary screen, cell-based, PC12, CRE-LacZ reporter, forskolin-stimulated (AID 1146); conditions: luminescence, 4.5 h, higher = more signal, called active from +8 up or from −8 down;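 also: PC12 cells with 6xCRE LacZ reporter stimulated by forskolin 10 µM; beta-galactosidase reporter signal reflecting CREB driven transcription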
[6] = molecular target: Streptavidin (Streptomyces avidinii) (UniProt P22629); experiment: streptavidin binders on small-molecule microarray, primary screen, artefact control for SMM compound annotation, biophysical, 635/667 nm fluorescence (AID 1147); conditions: streptavidin binding, higher = more signal;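 also: signal reflects streptavidin binding to arrayed compounds as a control protein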
Chain of Streptavidin (Streptomyces avidinii) (P22629 whole entry, looked up): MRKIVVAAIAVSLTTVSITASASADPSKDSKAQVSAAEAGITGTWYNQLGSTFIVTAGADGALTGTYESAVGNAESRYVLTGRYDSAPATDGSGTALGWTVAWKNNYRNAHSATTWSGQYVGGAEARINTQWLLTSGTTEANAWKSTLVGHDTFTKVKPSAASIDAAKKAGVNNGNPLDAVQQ

[7] = small-molecule binders of probe aInhba, primary screen, biochemical, small-molecule microarray, 635/667 nm fluorescence (AID 1148); conditions: higher = more signal;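 also: score merges 667nm spot fluorescence with signal-to-noise for antibody binding to printed compounds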
Torsin-1A (Homo sapiens) [8] = molecular target: Torsin-1A (Homo sapiens) (UniProt O14656); experiment: torsin A binders from cell lysate, primary screen, small-molecule microarray, wild-type, 635/667 nm (AID 1149); conditions: COS7 hTOR1A-WT lysate, 635 nm fluorescence, higher = more signal
Chain of Torsin-1A (Homo sapiens) (O14656 whole entry, looked up): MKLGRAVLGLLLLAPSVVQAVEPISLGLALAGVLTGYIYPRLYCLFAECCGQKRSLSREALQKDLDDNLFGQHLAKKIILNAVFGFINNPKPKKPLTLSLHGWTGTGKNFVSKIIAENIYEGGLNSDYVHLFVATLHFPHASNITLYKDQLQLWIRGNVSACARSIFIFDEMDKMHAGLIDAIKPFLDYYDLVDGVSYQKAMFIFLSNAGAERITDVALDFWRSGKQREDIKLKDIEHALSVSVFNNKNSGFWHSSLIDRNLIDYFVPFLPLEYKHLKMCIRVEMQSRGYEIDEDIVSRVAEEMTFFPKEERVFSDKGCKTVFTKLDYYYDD

Torsin-1A (Homo sapiens) [9] = molecular target: Torsin-1A (Homo sapiens) (UniProt O14656); experiment: small-molecule binders of mutant TOR1A in lysate, primary screen, cell lysate, small-molecule microarray, COS7 lysate, 635/667 nm fluorescence (AID 1150); conditions: COS7 hTOR1A mutant lysate, 635 nm fluorescence, higher = more signal;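 also: score pools 667 nm emission and signal to noise measuring lysate protein binding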
[10] = test system: Sonic hedgehog protein (Shh); experiment: small-molecule binders of Shh protein, primary screen, biochemical, small-molecule microarray, 635/667 nm fluorescence (AID 1151); conditions: small-molecule microarray binding, 635 nm fluorescence; higher = more signal;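 also: Shh protein binding to compounds spotted on small-molecule microarray slides; score combines spot fluorescence intensity with signal-to-noise across triplicate slides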

SMILES | composite z-score [1] | z-score [2] | z-score [3] | z-score [4] | z-score [5] | composite z-score [6] | composite z-score [7] | composite z-score (Torsin-1A (Homo sapiens) [8]) | composite z-score (Torsin-1A (Homo sapiens) [9]) | composite z-score [10]
CCc1cc2c(nc1CC)CCN(CCC(C)=NOC(C)CN1CCCc3nc(C)c(C)cc31)C2 (stereo not given) | 0.56 | -0.0844 (inactive) | -0.129 (inactive) | 1.14 (inactive) | 0.534 (inactive) | 0.854 | 0.341 | 1.31 | 0.748 | 1.35
CO[C@H]1COC(=O)[C@H](C)NC(=O)[C@@H](C)COC(=O)CC=C[C@@H]1C | -0.185 | -0.068 (inactive) | -0.865 (inactive) | 0.341 (inactive) | -0.178 (inactive) | -0.356 | -0.016 | 1.24 | 0.296 | 1.47
CC(C)CN1CCc2nc(-c3ccccc3)c3c(c2CC1)CO[C@@H](C)C3 | 0.134 | -0.388 (inactive) | -0.705 (inactive) | 0.738 (inactive) | -1.26 (inactive) | -0.2 | 0.255 | 0.531 | 0.954 | 1.53
CC(=O)O[C@H]1C2=C(C(=O)[C@@H]3O[C@@H]31)[C@H]1C(C)O[C@@H]2[C@@]23C(=O)[C@@H]4O[C@@H]4[C@@H](O)C2=CO[C@H](C)[C@@H]13 (stereo not given in full) | 0.129 | -1.6 (inactive) | 0.968 (inactive) | 0.108 (inactive) | 4.27 (inactive) | -0.503 | -0.214 | 0.0116 | 0.0652 | 0.283
COCCCNC(=O)[C@]1(CCC(=O)OC(C)(C)C)N=C(c2ccc(OCCCO)cc2)O[C@@H]1c1ccccc1N=[N+]=[N-] | 0.951 | -1.41 (inactive) | -1.67 (inactive) | -0.482 (inactive) | -0.478 (inactive) | 1.45 | 0.283 | 1.54 | 1.1 | -0.2
CC(=O)OC[C@H]1O[C@@H](ON=C[C@@H](C)[C@H](OCc2ccccc2)C(C)C)[C@H](OC(C)=O)[C@@H](OC(C)=O)[C@@H]1OC(C)=O | 0.235 | 0.558 (inactive) | -0.379 (inactive) | 2.19 (inactive) | 0.1 (inactive) | -0.173 | 0.157 | 1.68 | 0.958 | -0.925
CO[C@H]1COC(=O)[C@@H]2CCCN2C(=O)[C@@H](C)COC(=O)CC=C[C@@H]1C | 0.055 | 0.321 (inactive) | -0.556 (inactive) | -0.892 (inactive) | -0.0307 (inactive) | 0.457 | -0.0136 | 1.24 | 0.219 | 2.14
CCN1C(=O)[C@H]2[C@H]3[C@H](O)[C@H](O)CC(=NOC(C)CN4CCCCc5nc(C)c(C)cc54)[C@@H]3CC[C@H]2C1=O (stereo not given in full) | 0.185 | 0.06 (inactive) | 1.07 (inactive) | 0.778 (inactive) | 0.618 (inactive) | -0.0098 | -0.024 | 0.763 | 0.769 | 0.809
COc1ccc(O[C@H]2C=C[C@@H](c3ccccc3)O[C@@H]2COC(=O)CCC(C)=NOCC[C@@H]2C=C[C@H](OC(C)=O)[C@@H](COC(C)=O)O2)cc1 | -0.0096 | -1.06 (inactive) | 0.57 (inactive) | 0.918 (inactive) | 0.378 (inactive) | 0.0903 | -0.0736 | 1.56 | 0.43 | 0.661
O=C1[C@H]2[C@H]3[C@H](O)[C@H](O)CC(=NO[C@@H]4O[C@H](CO)[C@@H](O)[C@H](O)[C@H]4O)[C@@H]3CC[C@H]2C(=O)N1c1ccc(F)cc1F | 0.166 | 0.115 (inactive) | 0.593 (inactive) | 0.0711 (inactive) | 0.767 (inactive) | 0.38 | -0.0719 | 0.851 | 1.1 | 0.51
O=C1[C@H]2[C@H]3[C@H](O)[C@H](O)CC(=NO[C@@H]4O[C@H](CO)[C@@H](O)[C@H](O)[C@H]4O)[C@@H]3CC[C@H]2C(=O)N1Cc1ccc2c(c1)OCO2 | 0.163 | 0.548 (inactive) | 0.572 (inactive) | 0.245 (inactive) | 0.366 (inactive) | 0.335 | -0.0506 | 0.35 | 0.254 | 0.666
[N-]=[N+]=NCc1ccccc1[C@@H]1OC(c2ccc(OCCCO)cc2)=N[C@]1(Cc1ccccc1)C(=O)N1CCOCC1 | 0.599 | -3.55 (inactive) | 0.369 (inactive) | -0.0017 (inactive) | 0.531 (inactive) | 1.66 | 0.618 | 3.2 | 3.32 | 0.0283
N#Cc1ccc(NN2C(C(O)c3cccc4ccccc34)C=CC3C(=O)N(c4ccccc4)C(=O)C32)cc1 (stereo not given) | 0.305 | 0.128 (inactive) | -0.811 (inactive) | -0.708 (inactive) | -0.302 (inactive) | 1.75 | 0.49 | 0.612 | 0.358 | -0.335
C=C(COC)/C(=C/C[C@H](OC(=O)c1ccncc1)c1ccc(CO)o1)c1cc(C(=O)OC)ccc1OC | 0.868 | -0.0528 (inactive) | -1.27 (inactive) | 0.0422 (inactive) | 0.877 (inactive) | -0.24 | -0.003 | 0.787 | 0.366 | 1.62
CO[C@@H]1COC(=O)[C@@H]2CCCN2C(=O)[C@@H](C)COC(=O)[C@H](COCc2ccccc2)NC(=O)CC=C[C@H]1C | -0.127 | -0.388 (inactive) | -0.623 (inactive) | -0.799 (inactive) | 0.435 (inactive) | 0.107 | -0.172 | 0.999 | 0.121 | 0.731
COCCOC(=O)N1C(=O)[C@@]2(c3cc(C#CC4(O)CCCCCC4)ccc31)[C@H](C(=O)N1CCN(c3ncccn3)CC1)[C@H]1C(=O)O[C@H](c3ccccc3)[C@H](c3ccccc3)N1[C@@H]2c1ccc(OCCO)cc1 | 0.495 | -3.05 (inactive) | 0.905 (inactive) | -0.878 (inactive) | -0.249 (inactive) | 0.436 | 0.303 | 0.227 | 0.425 | 1.17
CC(CCC(=O)OC[C@H]1O[C@H](C#Cc2ccccc2)C=C[C@@H]1Oc1ccc(C)cc1)=NO[C@@H](C)c1cn([C@H](CO)Cc2ccccc2)nn1 | 0.204 | -2.82 (inactive) | -1.07 (inactive) | 1.07 (inactive) | 0.0061 (inactive) | 0.258 | -0.003 | -0.323 | -0.146 | 0.316
CC(=O)OC[C@H]1O[C@H](CCON=C[C@@H](C)[C@H](OCc2ccccc2)C(C)C)C=C[C@@H]1OC(C)=O | -0.0629 | -0.305 (inactive) | 0.0966 (inactive) | 1.16 (inactive) | 0.598 (inactive) | 0.133 | -0.199 | 0.658 | 0.284 | 0.372
[N-]=[N+]=Nc1ccccc1C[C@@]1(C(N)=O)N=C(c2ccc(OCCCO)cc2)O[C@@H]1c1ccccc1 | 0.0445 | -4.04 (inactive) | -0.616 (inactive) | 0.377 (inactive) | -1.39 (inactive) | 1.08 | 0.0561 | 0.296 | 0.355 | -0.714
COC(=O)CC=C[C@H](C)[C@@H](OCc1ccccc1Br)C(C)C | -0.106 | 0.298 (inactive) | -0.643 (inactive) | 0.194 (inactive) | 0.615 (inactive) | 0.228 | -0.128 | 0.066 | 0.674 | 0.438
C[C@@H](c1ccccc1)N1C(=O)[C@H]2[C@H]3[C@H](O)[C@H](O)CC(=NOC[C@@H](O)COCc4ccco4)[C@@H]3CC[C@H]2C1=O | -0.253 | 0.333 (inactive) | -0.0196 (inactive) | -0.292 (inactive) | 0.236 (inactive) | -0.485 | -0.176 | -0.304 | -0.294 | -0.494
CC(CCN1CCc2nc(-c3ccccc3)c(-c3ccccc3)cc2C1)=NO[C@H](C)c1cn([C@@H]2COC[C@H]2O)nn1 | 0.0025 | -0.615 (inactive) | -0.733 (inactive) | 0.983 (inactive) | -0.258 (inactive) | -0.384 | 0.0183 | 1.01 | 1.11 | 0.572
CC(=O)C[C@H](O)[C@@H](NC(=O)OC(C)(C)C)C(C)C | -0.388 | -2.64 (inactive) | -1.13 (inactive) | 0.288 (inactive) | 1.01 (inactive) | -0.3 | -0.0963 | -1.05 | -0.657 | 0.347

Reference: PubChem BioAssay
